Consider 40 sequences from the OligoGym collection.
Note: reference of the scale not given here.

For the first assay, the target named is UNC5D. Briefly: pooled miR-30 sensor sort-seq; sequence = guide strand. The following applies: shRNA.
Take TTAAAATGTATCAAACATCTAA: the sensor-assay potency score (higher = more potent) was found to be 0.16. Still for that read-out and setting: to TTAGAAAAAACAACTTTCCGTA belongs 0.101.

The sequence TTGTCCTACATCATAAGCCTTT gave a sensor-assay potency score (higher = more potent) of -0.645.

For TACATTTGTTTATCAATCCTGA, the sensor-assay potency score (higher = more potent) was -0.0896. On the same count and under the same terms, next, TAACCAACCTCTAAGTAGCTGA: 0.224.

In the case of TTGACAATAATCTTGTCTCATC, the sensor-assay potency score (higher = more potent) was -0.801. TAGATCAACACGTGTCTCCTAG showed a sensor-assay potency score (higher = more potent) of 1.06. Still for that read-out and setting: to TAAATTAACTTTATGATGCTAC belongs -0.135; to TAGATAACTAGATCAACACGTG, -0.0609. In turn, TACATTTCTATAGAAATCCTAT had a sensor-assay potency score (higher = more potent) of -0.569.

The next assay has as its target UPK1A. Described as above. Particulars: shRNA.
For the sequence TCTTGCTCAATCATGACGCGGT, the sensor-assay potency score (higher = more potent) is 0.151. Same read-out and setting: next, TATGGTCTCAGCAAACAGGGAC: -0.387; TTGGACACCATGTAGTCACGGT: 0.419. The same measure, in the same setting: to TAGCAGGCCCACCACAACTGGA belongs -1.8. In turn, TTGGTGAACAGGTAGTCCATGT yielded a sensor-assay potency score (higher = more potent) of -0.409. Same read-out and setting: next, ATGGCTATCAGCATGACCGGGA: -0.114; TAGAAGGTCAGCATCTGCTTGG: -0.08; TACGTGAGGACCATGGACCGGC: 0.148. Take TAGCTGTCGATGGCGTGGCCGA: the sensor-assay potency score (higher = more potent) is -1.49. As to TACTGGTCGGCTGTCACCCATA, the sensor-assay potency score (higher = more potent) is -1.44. Sequence TAGGACGTGATGCAGGAGGCGC yielded a sensor-assay potency score (higher = more potent) of -1.09.

The next assay concerns the target UQCRQ. Described as above. The following applies: shRNA.
TATTGTGTCTTTGAGACACTAC gave a sensor-assay potency score (higher = more potent) of -0.42. Same read-out and setting: to TTCTTCCTCTTGGATCTCTCGA belongs -0.853; to AACGGTGACAAGCTGTAGCTGA, 0.0218.

For the sequence TCGAACGGTGACAAGCTGTAGC, the sensor-assay potency score (higher = more potent) was -0.337. Same read-out and setting: next, TCCTTTAGTGAAGACGTGCGGA: -0.407; TGCTCGAACGGTGACAAGCTGT: -0.735; ATAAAACACTACAAACTGCGGC: 0.284.

Take TCGAACTCTTCAGTCCCCCATG: the sensor-assay potency score (higher = more potent) is -1.13. Still for that read-out and setting: to TGGATCTCTCGAACTCTTCAGT belongs -0.739; to TGTAGCTGATCACATGCCGCAT, -0.74; to TAAAACACTACAAACTGCGGCA, 0.151.

The next assay deals with USO1. The description is as above. Particulars: shRNA.
In turn, TTTTAATGTAGAAACCTGCTGC yielded a sensor-assay potency score (higher = more potent) of 0.733. Still for that read-out and setting: next, TAGGATAGTACAAAGCTGCTGC: 0.88; TATATTATATAGTATGTCCAAA: -1.01. Same read-out and setting: to TAGCATTAGATGTAGATTGGTC belongs 0.084. The same measure, in the same setting: next, TTATCATTGAAATAAATCGAAA: -1.61. Sequence TACACGAACAAGCTGTAGCATT showed a sensor-assay potency score (higher = more potent) of -0.757. The sequence TTATAGTCTCGGTCTCTCCTTG had a sensor-assay potency score (higher = more potent) of 0.0783. Still for that read-out and setting: next, TTTCTGATCTTGATCGGCCAAG: -1.48.
